Data on 29 compounds can be found in PubChem BioAssay.

Where “and” joins values, the source holds several entries; their conditions need not be identical. Identical values can stand only once. Calls of active or inactive are those of the source.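 The calls were made as follows: active = compounds whose cell count with miR-34 switched on is under 0.7 times the count with it off; inactive = the rest.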

The experiment can be described thus: sensitizers of A549 cells to miR-34 induction, primary screen, imaging, A549 dox-inducible miR-34, nuclei and caspase counts (AID 1347080). Also: test concentration not given here. The settings on record: A549 miR-34 inducible, Hoechst nuclei count, 48 h.
[1] abbreviates: stronger effect = lower value, cell number ratio, induced over uninduced.
Where [2] appears, read: measured here: relative caspase fold change +Dox/-Dox.
Where [3] appears, read: measured here: total cells with miR-34 induction, stronger effect = lower value.
The mark [4] stands for this setting: measured here: total cells without miR-34 induction.

`O=P(O)(O)OC1[C@H](O)[C@H](O)C(O)[C@H](O)[C@H]1O` (stereo partly specified): the fold change is 1.11 (inactive) under setting [1] and 0.357 under setting [2]. In addition, the cell count is 6420 under setting [3] and 5790 under setting [4].
For `CCCCC[C@H](O)/C=C/[C@H]1[C@H](O)CC(=O)[C@H]1CCCCCCC(=O)O`, the fold change under setting [1] is 1.03 (inactive) and the fold change under setting [2] came out at 0.989. In addition, the cell count under setting [3] is 5570 and the cell count under setting [4] came to 5390.
For `CCCCC[C@H](O)/C=C/[C@H]1[C@H](O)CC(=O)[C@H]1C/C=C\CCCC(=O)O` the same measures were 0.969 (inactive), 1.41, 5730 and 5910.
For `C#CCCCCCCCCCNC(=O)Oc1cccc(-c2cccc(C(N)=O)c2)c1`, the fold change was 0.97 (inactive) under setting [1] and 1.13 under setting [2]. For the same compound, the cell count reads like this: under setting [3], 5690; under setting [4], 5860.
For `NC1=NC(=O)/C(=C/c2ccc(O)cc2)S1` the same measures were 1.06 (inactive), 1.49, 6100 and 5780.
For the compound `COC1=C2C[C@@H](C)C[C@H](OC)[C@H](O)[C@@H](C)/C=C(\C)[C@H](OC(N)=O)[C@@H](OC)/C=C\C=C(/C)C(=O)NC(=CC1=O)C2=O`, the fold change under setting [1] is 0.898 (inactive) and the fold change under setting [2] was 1.11. The cell count reads like this: under setting [3], 1320; under setting [4], 1470.
For `CC(C(=O)Nc1cccc(N=Cc2c(O)ccc3ccccc23)c1)c1ccccc1` (stereo unspecified) the same measures were 0.971 (inactive), 1.6, 5970 and 6150.
For `CCCCC(C)(C)[C@H](O)/C=C/[C@@H]1[C@@H](C/C=C\CCCC(=O)O)[C@H](O)C[C@H]1O` the same measures were 0.901 (inactive), 1.73, 5660 and 6290.
In the same order, the values of `C#CCCC[C@@H](O)CCCCCCCCCCC(=O)O` are 0.902 (inactive), 1.14, 5310 and 5890.
On to `O=C(CCC/C=C\C[C@@H]1[C@@H](/C=C/[C@@H](O)CCc2ccccc2)[C@H](O)C[C@@H]1O)NC(CO)CO`, for which the fold change under setting [1] is 0.978 (inactive) and the fold change under setting [2] amounted to 1.15. Moreover, the cell count amounted to 5210 under setting [3] and 5330 under setting [4].
For `CCCCC/C=C\CCCCCCCCCCCCC(=O)O` the same measures were 0.9 (inactive), 1.51, 4990 and 5540.
In the same order, the values of `O=C1O/C(=C/Br)CC[C@@H]1c1cccc2ccccc12` are 0.956 (inactive), 0.986, 5530 and 5790.
In the same order, the values of `CCCCC[C@H](O)/C=C/[C@H]1C=CC(=O)[C@H]1CCCCCCC(=O)O` are 0.88 (inactive), 1.97, 5070 and 5760.
Regarding `O=C(O)CCC/C=C\C[C@@H]1[C@@H](/C=C/[C@@H](O)C2Cc3ccccc3C2)[C@@H](F)C[C@@H]1O`, the fold change under setting [1] was 0.86 (inactive) and the fold change under setting [2] was found to be 2.11. Also, the cell count reads like this: under setting [3], 4580; under setting [4], 5320.
`CCCC[C@H](C)C[C@H](O)/C=C/[C@H]1[C@H](O)CC(=O)[C@@H]1CCCC/C=C/C(=O)O`: the fold change was 0.92 (inactive) under setting [1] and 1.29 under setting [2]. In addition, the cell count by setting is: under setting [3], 5710; under setting [4], 6200.
In the same order, the values of `CCCCCCCCCCCCCCCC(=O)NC(C)C` are 1.13 (inactive), 0.996, 6190 and 5500.
For `CCN(CC)C(=O)CCC/C=C\C[C@@H]1[C@@H](/C=C/[C@@H](O)CCc2ccccc2)[C@H](O)C[C@@H]1O` the same measures were 0.995 (inactive), 1.45, 5990 and 6020.
For `CCCCCC/C=C/C=C\CCCCCCCC(=O)O` the same measures were 0.985 (inactive), 0.691, 5840 and 5920.
In the case of `C[C@@H]1CC[C@H]2[C@@H](C)C(O)O[C@@H]3OC4(C)CC[C@@H]1[C@]32OO4` (stereo partly specified), the fold change was 0.843 (inactive) under setting [1] and 0.767 under setting [2]. Also, the cell count reads like this: under setting [3], 3740; under setting [4], 4440.
For `CCCCCCCCCCCCCCCC(=O)N[C@H]1CCOC1=O` the same measures were 0.999 (inactive), 1.15, 5590 and 5590.
Take `CCCCC[C@H](O)/C=C/[C@@H]1[C@@H](C/C=C/CCCC(=O)O)[C@@H](O)C[C@H]1O`: the fold change runs as follows: under setting [1], 0.9 (inactive) and 0.944 (inactive); under setting [2], 1.55 and 0.855. Moreover, the cell count reads like this: under setting [3], 5350 and 5640; under setting [4], 5940 and 5970.
For the compound `CCCCC[C@H](O)/C=C/[C@H]1[C@@H](O)CC(=O)[C@@H]1CCCCCCC(=O)O`, the fold change by setting is: under setting [1], 0.965 (inactive); under setting [2], 1.07. For the same compound, the cell count amounted to 5320 under setting [3] and 5510 under setting [4].
In the same order, the values of `CCCCC[C@@H](O)CC[C@H]1[C@H](O)CC(=O)[C@@H]1CCCCCCC(=O)O` are 0.971 (inactive), 1.47, 5350 and 5510.
For `Cc1nc(COP(=O)(O)O)cc(CN(CCN(CC(=O)O)Cc2cc(COP(=O)(O)O)nc(C)c2O)CC(=O)O)c1O.[Mn]` the same measures were 1.02 (inactive), 0.746, 9240 and 9050.
For the compound `CCCCCCCC/C=C\CCCCCCCC(=O)C(F)(F)F`, the fold change by setting is: under setting [1], 0.972 (inactive); under setting [2], 0.952. The cell count is, setting by setting: under setting [3], 6200; under setting [4], 6380.
Take `NC(=NCC[C@H](N)C(=O)O)NO`: the fold change is 0.915 (inactive) under setting [1] and 0.994 under setting [2]. Further, the cell count runs as follows: under setting [3], 4720; under setting [4], 5160.
In the case of `CCCCCCCCCCCCCCCCCC(=O)N[C@H]1CCOC1=O`, the fold change was 1.11 (inactive) under setting [1] and 1.44 under setting [2]. The cell count runs as follows: under setting [3], 6650; under setting [4], 6000.
In the same order, the values of `CCCCC[C@H](O)/C=C/[C@@H]1[C@@H](CCCCCCC(=O)O)[C@H](O)C[C@H]1O` are 0.962 (inactive), 1.22, 6020 and 6250.
In the same order, the values of `CCCCC(C)(C)[C@H](O)/C=C/[C@H]1C=CC(=O)[C@@H]1CCCCCCC(=O)O` are 1 (inactive), 1.69, 5490 and 5490.
